PMC11062922 (Nature Chemical Biology, 2023)
Where two headings read alike, the source gives them in different places.

What was measured:
Conditions in all cases: read-out: apparent Kd, n = 1
PBK = test system: PBK
PDGFRB = test system: PDGFRB
PRKAA1 = test system: PRKAA1
[1] = compound concentrations:100 nM and 1000 nM (sheet 'Lestaurtinib' of Supplementary Table 1),run:Lestaurtinib_02896_R3,Plate:MR030
[2] = compound concentrations:100 nM and 1000 nM (sheet 'Lestaurtinib' of Supplementary Table 1),run:Lestaurtinib_03172_R1,Plate:MR031

Substance: Lestaurtinib
- potency estimated from few doses (PBK; [1]): 1970 nM
- potency estimated from few doses (PBK; [2]): 1810 nM
- potency estimated from few doses (PBK; compound concentrations:100 nM and 1000 nM (sheet 'Lestaurtinib' of Supplementary Table 1),run:Lestaurtinib_03172_R3,Plate:MR031): 1840 nM
- potency estimated from few doses (PDGFRB; compound concentrations:100 nM and 1000 nM (sheet 'Lestaurtinib' of Supplementary Table 1),run:Lestaurtinib_02364_R1,Plate:MR002): 2200 nM
- potency estimated from few doses (PDGFRB; compound concentrations:100 nM and 1000 nM (sheet 'Lestaurtinib' of Supplementary Table 1),run:Lestaurtinib_02381_R1,Plate:MR004): 1570 nM
- potency estimated from few doses (PDGFRB; compound concentrations:100 nM and 1000 nM (sheet 'Lestaurtinib' of Supplementary Table 1),run:Lestaurtinib_02407_R3,Plate:MR005): 428 nM
- potency estimated from few doses (PDGFRB; compound concentrations:100 nM and 1000 nM (sheet 'Lestaurtinib' of Supplementary Table 1),run:Lestaurtinib_02437_R2,Plate:MR007): 717 nM
- potency estimated from few doses (PDGFRB; compound concentrations:100 nM and 1000 nM (sheet 'Lestaurtinib' of Supplementary Table 1),run:Lestaurtinib_02437_R3,Plate:MR007): 1300 nM
- potency estimated from few doses (PDGFRB; compound concentrations:100 nM and 1000 nM (sheet 'Lestaurtinib' of Supplementary Table 1),run:Lestaurtinib_02438_R2,Plate:MR008): 2020 nM
- potency estimated from few doses (PDGFRB; compound concentrations:100 nM and 1000 nM (sheet 'Lestaurtinib' of Supplementary Table 1),run:Lestaurtinib_02438_R3,Plate:MR008): 1360 nM
- potency estimated from few doses (PDGFRB; compound concentrations:100 nM and 1000 nM (sheet 'Lestaurtinib' of Supplementary Table 1),run:Lestaurtinib_02443_R1,Plate:MR009): 1570 nM
- potency estimated from few doses (PDGFRB; compound concentrations:100 nM and 1000 nM (sheet 'Lestaurtinib' of Supplementary Table 1),run:Lestaurtinib_02443_R3,Plate:MR009): 279 nM
- potency estimated from few doses (PDGFRB; compound concentrations:100 nM and 1000 nM (sheet 'Lestaurtinib' of Supplementary Table 1),run:Lestaurtinib_02473_R1,Plate:MR010): 982 nM
- potency estimated from few doses (PDGFRB; compound concentrations:100 nM and 1000 nM (sheet 'Lestaurtinib' of Supplementary Table 1),run:Lestaurtinib_02487_R1,Plate:MR012): 998 nM
- potency estimated from few doses (PDGFRB; compound concentrations:100 nM and 1000 nM (sheet 'Lestaurtinib' of Supplementary Table 1),run:Lestaurtinib_02496_R1,Plate:MR013): 1610 nM
- potency estimated from few doses (PDGFRB; compound concentrations:100 nM and 1000 nM (sheet 'Lestaurtinib' of Supplementary Table 1),run:Lestaurtinib_02496_R3,Plate:MR013): 1530 nM
- potency estimated from few doses (PDGFRB; compound concentrations:100 nM and 1000 nM (sheet 'Lestaurtinib' of Supplementary Table 1),run:Lestaurtinib_02566_R2,Plate:MR014): 1700 nM
- potency estimated from few doses (PDGFRB; compound concentrations:100 nM and 1000 nM (sheet 'Lestaurtinib' of Supplementary Table 1),run:Lestaurtinib_02566_R3,Plate:MR014): 1620 nM
- potency estimated from few doses (PDGFRB; compound concentrations:100 nM and 1000 nM (sheet 'Lestaurtinib' of Supplementary Table 1),run:Lestaurtinib_02577_R1,Plate:MR016): 1800 nM
- potency estimated from few doses (PDGFRB; compound concentrations:100 nM and 1000 nM (sheet 'Lestaurtinib' of Supplementary Table 1),run:Lestaurtinib_02584_R1,Plate:MR017): 1790 nM
- potency estimated from few doses (PDGFRB; compound concentrations:100 nM and 1000 nM (sheet 'Lestaurtinib' of Supplementary Table 1),run:Lestaurtinib_02584_R2,Plate:MR017): 1590 nM
- potency estimated from few doses (PDGFRB; compound concentrations:100 nM and 1000 nM (sheet 'Lestaurtinib' of Supplementary Table 1),run:Lestaurtinib_02584_R3,Plate:MR017): 1990 nM
- potency estimated from few doses (PDGFRB; compound concentrations:100 nM and 1000 nM (sheet 'Lestaurtinib' of Supplementary Table 1),run:Lestaurtinib_02601_R1,Plate:MR018): 1820 nM
- potency estimated from few doses (PDGFRB; compound concentrations:100 nM and 1000 nM (sheet 'Lestaurtinib' of Supplementary Table 1),run:Lestaurtinib_02601_R2,Plate:MR018): 1400 nM
- potency estimated from few doses (PDGFRB; compound concentrations:100 nM and 1000 nM (sheet 'Lestaurtinib' of Supplementary Table 1),run:Lestaurtinib_02601_R3,Plate:MR018): 1970 nM
- potency estimated from few doses (PDGFRB; compound concentrations:100 nM and 1000 nM (sheet 'Lestaurtinib' of Supplementary Table 1),run:Lestaurtinib_02724_R2,Plate:MR021): 749 nM
- potency estimated from few doses (PDGFRB; compound concentrations:100 nM and 1000 nM (sheet 'Lestaurtinib' of Supplementary Table 1),run:Lestaurtinib_02741_R1,Plate:MR023): 1370 nM
- potency estimated from few doses (PDGFRB; compound concentrations:100 nM and 1000 nM (sheet 'Lestaurtinib' of Supplementary Table 1),run:Lestaurtinib_02741_R2,Plate:MR023): 1340 nM
- potency estimated from few doses (PDGFRB; compound concentrations:100 nM and 1000 nM (sheet 'Lestaurtinib' of Supplementary Table 1),run:Lestaurtinib_02741_R3,Plate:MR023): 1830 nM
- potency estimated from few doses (PDGFRB; compound concentrations:100 nM and 1000 nM (sheet 'Lestaurtinib' of Supplementary Table 1),run:Lestaurtinib_02768_R3,Plate:MR028): 1580 nM
- potency estimated from few doses (PDGFRB; compound concentrations:100 nM and 1000 nM (sheet 'Lestaurtinib' of Supplementary Table 1),run:Lestaurtinib_02795_R1,Plate:MR022): 1320 nM
- potency estimated from few doses (PDGFRB; compound concentrations:100 nM and 1000 nM (sheet 'Lestaurtinib' of Supplementary Table 1),run:Lestaurtinib_02795_R3,Plate:MR022): 1600 nM
- potency estimated from few doses (PDGFRB; compound concentrations:100 nM and 1000 nM (sheet 'Lestaurtinib' of Supplementary Table 1),run:Lestaurtinib_02802_R1,Plate:MR029): 1590 nM
- potency estimated from few doses (PDGFRB; compound concentrations:100 nM and 1000 nM (sheet 'Lestaurtinib' of Supplementary Table 1),run:Lestaurtinib_02802_R3,Plate:MR029): 1930 nM
- potency estimated from few doses (PDGFRB; compound concentrations:100 nM and 1000 nM (sheet 'Lestaurtinib' of Supplementary Table 1),run:Lestaurtinib_02896_R2,Plate:MR030): 849 nM
- potency estimated from few doses (PDGFRB; [1]): 573 nM
- potency estimated from few doses (PDGFRB; [2]): 1130 nM
- potency estimated from few doses (PDGFRB; compound concentrations:100 nM and 1000 nM (sheet 'Lestaurtinib' of Supplementary Table 1),run:Lestaurtinib_03172_R2,Plate:MR031): 754 nM
- potency estimated from few doses (PDGFRB; compound concentrations:100 nM and 1000 nM (sheet 'Lestaurtinib' of Supplementary Table 1),run:Lestaurtinib_03252_R1,Plate:MR032): 1320 nM
- potency estimated from few doses (PDGFRB; compound concentrations:100 nM and 1000 nM (sheet 'Lestaurtinib' of Supplementary Table 1),run:Lestaurtinib_03252_R2,Plate:MR032): 970 nM
- potency estimated from few doses (PDGFRB; compound concentrations:100 nM and 1000 nM (sheet 'Lestaurtinib' of Supplementary Table 1),run:Lestaurtinib_03260_R1,Plate:MR033): 1570 nM
- potency estimated from few doses (PDGFRB; compound concentrations:100 nM and 1000 nM (sheet 'Lestaurtinib' of Supplementary Table 1),run:Lestaurtinib_03260_R2,Plate:MR033): 1930 nM
- potency estimated from few doses (PRKAA1; compound concentrations:100 nM and 1000 nM (sheet 'Lestaurtinib' of Supplementary Table 1),run:Lestaurtinib_02339_R2,Plate:MR001): 860 nM
- potency estimated from few doses (PRKAA1; compound concentrations:100 nM and 1000 nM (sheet 'Lestaurtinib' of Supplementary Table 1),run:Lestaurtinib_02339_R3,Plate:MR001): 1330 nM
- potency estimated from few doses (PRKAA1; compound concentrations:100 nM and 1000 nM (sheet 'Lestaurtinib' of Supplementary Table 1),run:Lestaurtinib_02364_R2,Plate:MR002): 936 nM
